The whole screen tested about 48,000 compounds, of which about 13,000 (27%) showed an effect of 50% or more. The list shows a part of the results.

The test system of the experiment is Wolbachia pipientis. In words: Anti-Wolbachia Cell-Based Screen. Also noted: scale not given: in the data most compounds retested in dose-response had high values. To be noted: 5 µM. Type of experiment: functional.
Turning to `Cc1ccc(-n2c(C)nnc2SCC(O)COCc2ccco2)cc1` (stereo not drawn), the “Percent Effect” value is -12.77%.
In the case of `Cc1ccc2oc(C(=O)N3CCCC(c4noc(C)n4)C3)cc2n1` (stereo not drawn) it was -6.015%; in that of `CCNC(=O)CN(CC)S(=O)(=O)c1c(Br)cc2[nH]c(=O)oc2c1Cl`, -2.285%.
For the compound `CC(C)(C)c1c[nH]c([C@@H]2COCCN2C2CCCCC2)n1`, the “Percent Effect” value was determined as -16.61%.
In the case of `Cc1cnn(CC2CN(Cc3nccn3C)CCO2)c1` (stereo not drawn), the “Percent Effect” value is -4.713%.
On to `CCN1CCC(N2CCN(c3cc(-c4nc(C)no4)ccn3)CC2)CC1`, for which the “Percent Effect” value was 10.41%.
In the case of `CCS(=O)(=O)NCc1cc(Br)c(OC)c(OC)c1`, the “Percent Effect” value is recorded as -0.2028%.
In the case of `O=C(Cc1cnn(-c2ccccc2)n1)NC1CCOCC1` it was 19.75%.
On to `CN(Cc1cnn(C)c1)C(=O)CN1CCCCC1Cn1cncn1` (stereo not drawn), for which the “Percent Effect” value amounted to -1.261%.
As for `Cc1cccc(CN2C[C@@H]3CN(C(=O)c4cnccn4)C[C@@H]3C2=O)c1`, the figure is -5.846%; as for `COc1cc2[nH]c(C(=O)O)cc2c(OC)c1C`, 98.44%; as for `CCCn1nccc1-c1cnc(CC2CCN(C(C)=O)C2)cn1` (stereo not drawn), 102.9%.
Regarding `COc1ccc(F)cc1CN1CCCn2nc(CNS(C)(=O)=O)cc2C1`, the “Percent Effect” value worked out at 6.854%.
As for `CC(C)Oc1ccc(C(=O)N2CCC(Nc3cccnn3)CC2)cn1`, the figure is 123.7%.
In the case of `Cc1ccc(N2CCCC(NCc3ccsc3)C2)nn1` (stereo not drawn) it was -6.53%; in that of `CNC(=O)c1ccc(NC2CCN(CC(F)(F)F)C2=O)cc1Cl` (stereo not drawn), 5.324%; in that of `COc1ccc(S(=O)(=O)NC(=O)c2c(C)noc2C(C)C)cc1C`, -2.008%.
In the case of `O=C(NC1COC2(CCN(Cc3cccs3)CC2)C1)c1ccccn1.O=C(O)C(F)(F)F` (stereo not drawn) it was -12.32%; in that of `CCCN1CCC(Cc2noc(-c3ncccc3C)n2)CC1`, 80.84%; in that of `O=C1CCC2(CCCN(c3ncc(Cl)cc3F)C2)CN1CC1CC1` (stereo not drawn), -9.557%.
For `O=C1CC(NS(=O)(=O)c2ccc(Br)cc2)CN1` (stereo not drawn), the “Percent Effect” value is on record as 151.1%.
With `NC(=O)[C@H]1CCCN(c2nccc(-c3ccncc3)n2)C1`, the “Percent Effect” value worked out at 103.3%.
Take `CCSc1nnc(N2CCN(c3ccccc3)CC2)s1`: the “Percent Effect” value is -16.68%.
For the compound `O=C(O)C(F)(F)F.OCCOCc1n[nH]c2c1CN(Cc1ccccn1)C2`, the “Percent Effect” value stood at -2.311%.
As for `Cc1cc(-c2cnn(CCNC(=O)c3cnn(C)c3)c2C2CC2)on1`, the figure is 133.8%.
In the case of `CC(C)c1noc(CCCC(=O)NC2CCS(=O)(=O)C2)n1` (stereo not drawn) it was 7.76%; in that of `O=C(O)C(F)(F)F.O=C(c1cscn1)N1CCc2ncc(CN3CCCC3)n2CC1`, -30.66%; in that of `CN1CCN(C(=O)Cc2ccc(F)cc2)Cc2cccnc21.O=C(O)C(F)(F)F`, -3.35%.
As for `CCN(CC1CCOCC1)C(=O)CCNC(=O)c1ccccc1F`, the figure is -3.146%; as for `COCCN1CCC(c2nc3ccc(N4CCCC4)cn3n2)CC1.O=C(O)C(F)(F)F`, -8.298%.
For `N#Cc1ccc(NCc2cccnc2N2CCC(C(N)=O)CC2)cn1`, the “Percent Effect” value is listed as 11.59%.
As for `O=C(O)c1cc(-c2cccnc2)cc(S(=O)(=O)N2CCCCCC2)c1`, the figure is -2.874%; as for `CN(C)CCN1CCOCC2(CCCN(C(=O)c3cccc(O)c3)C2)C1` (stereo not drawn), -3.261%.
As for `CC(=O)Nc1c(C)noc1/C=C\c1ccc(C)c(S(=O)(=O)NC2CC2)c1`, the figure is 113.9%.
Consider `COCc1nc2cc(NCc3ccc(C)o3)ccc2o1`, for which the “Percent Effect” value turned out to be -0.6949%.
In the case of `O=C(N[C@@H]1CN(c2ncc(F)cn2)[C@@H]2COC[C@@H]21)c1cscn1` it was -1.705%; in that of `Cc1ccsc1[C@@H]1CCN(C(=O)CCC(=O)N2CCCCCC2)C[C@H]1O`, -6.445%; in that of `Cc1cccnc1CN1CC[C@H](Oc2cccc(F)c2)[C@@](C)(O)C1`, 112.2%.
In the case of `N#Cc1cccnc1Oc1cc(F)c(CN2CCCC2)c(Cl)c1` it was 85.58%; in that of `Cc1nc(O)c2nnn(C[C@H]3CCCN3C(=O)c3ccccc3C)c2n1`, 143.4%.
In the case of `COCC1CC2(CCN(C(=O)c3ccc(OC)c(Cl)c3)CC2)CO1` (stereo not drawn) it was 1.634%.
Regarding `COCCN1C[C@H]2CN(Cc3cccc(OC)c3)CCN2C1=O`, the “Percent Effect” value came to -3.935%.
As for `N#Cc1ccsc1N1CCC(Sc2ncc[nH]2)C1=O` (stereo not drawn), the figure is 95.53%; as for `COc1ncccc1CN1CCN(c2noc(C(C)C)n2)CC1`, -8.091%; as for `CC(C)c1ccc(C(CN)N2CCc3sccc3C2)cc1` (stereo not drawn), 134.3%.
In the case of `Cc1nc(CN2C[C@@H]3CN(C(=O)c4ccoc4C)C[C@@H]3C2=O)cs1` it was -24.28%; in that of `COc1cc(NCC(c2ccccn2)N(C)C)ncn1` (stereo not drawn), 0.2576%; in that of `O=C(c1ccoc1)N1CCn2cnc(COCC3CC3)c2C1`, -6.66%.
On to `NC(=O)Cn1ccnc1C1CCCN(Cc2ccccc2OC(F)F)C1` (stereo not drawn), for which the “Percent Effect” value is -1.119%.
As for `Cc1ncsc1CCC(=O)NC1CCN(c2ncccc2C#N)CC1`, the figure is 5.658%; as for `CNC(=O)[C@H]1C[C@H]2OCC[C@H]2N(CC2CCOCC2)C1.O=C(O)C(F)(F)F`, -4.721%.
As for `CN(C)C(=O)CCCNC(=O)C(c1cccc(F)c1)N(C)C` (stereo not drawn), the figure is -9.864%.
As for `Cc1c[nH]nc1C1CCCN1Cc1nccn1C.O=CO` (stereo not drawn), the figure is 95.89%; as for `Cc1ccc(C)c(CSc2nnc([C@@H](N)C(C)C)o2)c1.Cl`, 118.1%; as for `CCOC(=O)c1nc(CN2CCN(C(C)C(=O)NC3CC3)CC2)cs1` (stereo not drawn), -13.36%.
As for `O=C(Cn1cc(C(=O)O)ccc1=O)Nc1cc(F)ccc1F`, the “Percent Effect” value is reported as -7.497%.
As for `O=C(O)C(F)(F)F.O=C(c1ccc[nH]1)N1CCO[C@]2(CCC[C@@H]2COc2cccnc2)C1`, the “Percent Effect” value is recorded as -3.807%.
As to `O=C(O)C(F)(F)F.O=C1COC2(CCN(Cc3ccoc3)CC2)CN1CCn1cccn1`, the “Percent Effect” value is 2.726%.
For `O=C(c1ccc(C(F)(F)F)nc1)N1CCCC(n2cncn2)C1` (stereo not drawn), the “Percent Effect” value amounted to -5.926%.
For the compound `Cc1nnc(-c2cccc(C#N)c2)n1C1CCCN(C(C)C)C1=O` (stereo not drawn), the “Percent Effect” value worked out at 109.2%.
Consider `CCCn1nc(C)c(CNC(=O)C2COc3c(cccc3OC)C2)c1C` (stereo not drawn), for which the “Percent Effect” value was -7.419%.
In the case of `N#Cc1ccsc1N1CCC(Sc2ccncc2)C1=O` (stereo not drawn) it was 81.54%.
Take `CN(C)C(=O)C1CN(Cc2ccc(C#N)cc2F)c2ccccc2O1` (stereo not drawn): the “Percent Effect” value is given as -1.206%.
On to `Cc1ncc2c(n1)CN(Cc1ncc(C(C)(C)C)o1)CC2`, for which the “Percent Effect” value is on record as 13.07%.
In the case of `Cn1nc(COCC2CC2)c2c1CCN(Cc1cccs1)C2.O=C(O)C(F)(F)F` it was 99.16%; in that of `c1cc(-c2nnc([C@H]3CCN(C4CCCCC4)C3)o2)ccn1`, -11.18%.
For `CC(=O)N1N=C(c2ccco2)OC1C(=O)N(C)CCc1ccccc1` (stereo not drawn), the “Percent Effect” value is 108.8%.
In the case of `CCn1cnnc1CNC(=O)N(C)Cc1ccc(Cl)cc1Cl` it was -3.326%; in that of `COCC[C@]1(O)CCN(C(=O)CCc2cnn(C)c2)C[C@H]1C`, 4.52%; in that of `CCn1cncc1CN1CCc2nc3sccc3c(=O)n2CC1`, 89.02%.
In the case of `Cc1ccsc1CN(C)Cn1nccc1-c1cccnc1` it was 34.48%; in that of `CCN(C)C(=O)c1ccnn1-c1ccc2ccccn12`, -2.565%.
In the case of `CCC[C@@H]1CN(C(=O)c2conc2-c2ccccc2)C[C@H]1N(C)C` it was -6.905%; in that of `CN(C)c1ncnc2c1CCN(CC1CCOCC1)CC2.O=C(O)C(F)(F)F`, -9.241%.
As for `Cc1ccc(-c2nc(CN3CCOC(Cn4cccn4)C3)co2)cc1` (stereo not drawn), the “Percent Effect” value is recorded as 108.6%.
In the case of `COc1ccccc1CN(Cc1cccnc1)Cc1nccs1` it was -55.96%.
As for `O=C(C1CCCCC1)N1C[C@@H]2CCN(c3cnccn3)C[C@@H]2C1.O=C(O)C(F)(F)F`, the figure is 86.55%.
In the case of `Cc1ccsc1CNc1ccccc1C(=O)N1CCNC(=O)C1` it was 4.147%.
With `Cc1ccccc1N1CCN(C(=O)c2cccnc2-n2cncn2)CC1`, the “Percent Effect” value came out at 25.7%.
Turning to `O=C(c1nc(=O)[nH][nH]1)N1CCCN(CC2CCCCC2)CC1`, the “Percent Effect” value was 4.28%.
In the case of `CCN(Cc1cc(Cl)ccc1OC)Cc1ncnn1CC` it was 0.2011%; in that of `CCCc1nnsc1C(=O)NCC1CCN(c2ccccn2)CC1`, -9.247%; in that of `CCN(CC)CCNC(=O)C(C)OCC(F)(F)F` (stereo not drawn), -16.45%.
As for `O=C(NCCN1CCOCC1)c1ccnn1-c1ccc2ccccn12.O=C(O)C(F)(F)F`, the figure is -0.1496%.
As to `CN(Cc1nnc(C2CC2)n1C)C(=O)c1ccnc(OC2CCC2)c1`, the “Percent Effect” value is recorded as -6.34%.
As to `Cc1nc(CN2CCC3(C2)CN(Cc2ccco2)C3)cs1`, the “Percent Effect” value is 129%.
In the case of `O=C(NC[C@]12COC[C@H]1CN(Cc1nccs1)C2)c1ccccc1.O=C(O)C(F)(F)F` it was 17.76%.
For the compound `Cc1ccc(S(=O)(=O)NCc2cccc(C(=O)N3CCCC3)c2)cc1F`, the “Percent Effect” value is 110.6%.
Consider `CS(=O)(=O)N[C@@H]1CN(Cc2ccccc2)C[C@H]1O`, for which the “Percent Effect” value is recorded as 118.1%.
As for `CCCn1nc2c(cc1=O)CN(Cc1nc(-c3ccoc3)no1)CC2`, the figure is 8.04%; as for `O=C(NCCN1CCCC(CO)C1)c1ccc2sccc2c1` (stereo not drawn), 0.9044%; as for `CCN(CCN1CCOCC1)C(=O)c1cccnc1`, -15.37%.
As for `CN(C)c1cc2c(nn1)CCN(C(=O)Cc1ccc3c(c1)CCO3)C2`, the figure is -10.79%.

Source of the values: ChEMBL document CHEMBL3988442, “University of Dundee, Small-Polar-MMV Screening Library” (2021).
